# Bioassay records from PubChem.
# Only some compounds are listed: those with a hit (about 2.9% of all), similar ones and a draw of the others.
# dFosB activator: activators of delta FosB homodimer, primary screen, biochemical, fluorescence polarization, TAMRA-CDK5 oligo, single point | purified delta FosB; percent of positive-control signal above neutral wells | activation, % at 25 µM | 0.99% of 340,000 active | AID 493131, 2011;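 active = mean activation above about 17%, with every replicate also reaching it, limit read from the data, passing the limit was not always enough; inconclusive = only one of the two conditions met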
# MEKK2 WT-MEK5: modulators of MEK5 binding to wildtype MEKK2, primary screen, biochemical, multiplex bead flow cytometry, Alexa488-MEK5; Mitogen-activated protein kinase kinase kinase 2 (Homo sapiens), Q9Y2U5; Alexa488-MEK5 binding to MEKK2 WT; actives lie on both sides; binding response (% of control), % at 10 µM; 1.1% of 290,000 active; AID 1531, 2009; in the data active = binding response below about 67% or above about 130%; inconclusive = no clear call, values can overlap the other calls; inactive = in between
# DNA FID counter: compounds displacing fluorescent DNA intercalator, primary screen, artefact control for HCV NS3 helicase inhibitor project, biochemical, FID fluorescence; DNA fluorescent intercalator displacement; inhibition, % at 7.9 µM; 0.17% of 290,000 active; AID 1845, 2009; in the data active = inhibition above about 37%;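 note: 0% = vehicle and 100% = reference compound; higher means more ethidium bromide displaced from hairpin DNA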
# MEKK3 PB1 HTS: modulators of MEKK3-MEK5 PB1 binding, primary screen, biochemical, wildtype MEKK3, multiplex bead flow cytometry, Alexa488-MEK5; Mitogen-activated protein kinase kinase kinase 3 (Homo sapiens), Q99759; bead-based flow cytometry, Alexa488-MEK5 binding to MEKK3; actives lie on both sides; 0 = blocked by unlabeled MEK5, 100 = vehicle; binding response (% of control), % at 10 µM; 1.4% of 290,000 active; AID 1529, 2009;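 active = binding response more than 3 SD above or below the average of its plate-row segment, actives on both sides; inconclusive = wells at one plate position flagged as instrument error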;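 note: Alexa488 bead fluorescence after subtracting the streptavidin-only scavenger bead signal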
# Target sequence (Q99759 whole entry, looked up): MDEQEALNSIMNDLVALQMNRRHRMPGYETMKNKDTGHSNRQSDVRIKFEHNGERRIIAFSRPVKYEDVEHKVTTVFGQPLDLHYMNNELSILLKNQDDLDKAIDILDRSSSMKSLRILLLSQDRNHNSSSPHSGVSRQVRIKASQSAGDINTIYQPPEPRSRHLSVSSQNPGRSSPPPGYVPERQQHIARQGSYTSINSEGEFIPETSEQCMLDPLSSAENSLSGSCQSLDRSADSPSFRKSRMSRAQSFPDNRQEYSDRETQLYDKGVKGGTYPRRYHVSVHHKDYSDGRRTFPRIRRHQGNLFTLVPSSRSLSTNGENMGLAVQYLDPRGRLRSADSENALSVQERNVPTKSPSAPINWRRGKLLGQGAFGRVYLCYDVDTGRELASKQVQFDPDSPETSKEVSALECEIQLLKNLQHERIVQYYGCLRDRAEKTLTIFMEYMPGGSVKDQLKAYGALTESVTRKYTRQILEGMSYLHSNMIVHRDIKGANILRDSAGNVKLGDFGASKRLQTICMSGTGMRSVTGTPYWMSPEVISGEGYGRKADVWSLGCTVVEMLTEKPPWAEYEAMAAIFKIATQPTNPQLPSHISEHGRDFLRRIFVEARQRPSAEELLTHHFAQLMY
# MEKK2mut PB1 HTS: MEK5 binding signal on mutant MEKK2 PB1, primary screen, biochemical, multiplex bead flow cytometry, Alexa488-MEK5; Alexa488-MEK5 binding to MEKK2 mutant; percent response, % at 10 µM; 0.35% of 290,000 active; AID 1530, 2009; in the data active = percent response above about 24%, passing the limit was not always enough
# MEKK2wt confirm: modulators of MEK5 binding to wildtype MEKK2, confirmation, biochemical, single concentration, multiplex bead flow cytometry; 2.4% of 5,900 active; Alexa488-MEK5 binding to MEKK2 WT; actives lie on both sides; shares compounds with MEKK3 PB1 HTS; AID 1892, 2009; binding response (% of control), % at 10 µM; in the data active = binding response below about 16% or above about 210%; inactive = in between
# MEKK2mut-MEK5: mutant MEKK2 PB1-MEK5 binding signal retest – biochemical, single concentration, multiplex bead flow cytometry, confirmation. shares compounds with MEKK3 PB1 HTS. Alexa488-MEK5 binding to MEKK2 mutant. percent response, % at 10 µM. 2% of 5,900 active; in the data active = percent response mostly above about 71%, no sharp cut-off; inactive = mostly below about 38%;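 note: higher means compound restores mutant binding toward wildtype level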
# MEKK3 confirm: MEKK3 wild-type PB1 binding to MEK5, inhibitors, confirmation, biochemical, bead multiplex flow cytometry, single concentration, wildtype | shares compounds with MEKK3 PB1 HTS | Alexa488-MEK5 binding to MEKK3; stronger effect = lower value | binding response (% of control), % at 10 µM | 1.8% of 5,900 active;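 active = binding response below 72% of control, or above a set upper limit, though filed actives all read lower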;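 note: 100% = DMSO only wells and 0% = binding blocked by excess unlabeled MEK5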
# Active calls of the source: *; ? = inconclusive; · = no result given; [ ] = another dose, or the depositor's remark.
SMILES,dFosB activator,MEKK2 WT-MEK5,DNA FID counter,MEKK3 PB1 HTS,MEKK2mut PB1 HTS,MEKK2wt confirm,MEKK2mut-MEK5,MEKK3 confirm
C=CCSC1=NNC(c2ccc(C(C)(C)C)cc2)=NN1,-1,100,-14,100,7,·,·,·
O=C(O)CCCC(=O)N1CCN(c2nc(-c3ccccc3Cl)c3cc(Br)ccc3n2)CC1,9,119,-35,119,26*,97,-7,98
CCCn1c(N)c(N(CCOC)C(=O)c2cc3c(s2)CCCCC3)c(=O)[nH]c1=O,-1,105,-29,99,4,·,·,·
O=C(NCCC1=CCCCC1)C1CCC(CNS(=O)(=O)c2ccccc2)CC1 (configuration not stated),-2,84,-38,82,-4,·,·,·
Cc1ccc(C(C)C)c(OCC(=O)N/N=C/c2ccc(S(=O)(=O)O)o2)c1,1,119,-37,130*,25,95,-6,100
CC(NC(=O)c1cc2c(cc1Cl)N1CCCCCC1=NS2(=O)=O)c1ccc(S(N)(=O)=O)cc1 (configuration not stated),0,·,·,·,·,·,·,·
COc1ccc(NC(=O)COC(=O)CCCOc2ccc(Cl)cc2Cl)cc1Cl,-12,104,1,107,-1,·,·,·
Cc1ccc2nc(N3CCN(C(=O)CCCC(=O)O)CC3)nc(-c3ccccc3)c2c1,-3,108,-40,110,8,·,·,·
COc1ccc(NC(=O)C2CCCN(CCCc3ccccc3)C2)cc1OCC(C)C (configuration not stated),-5,139*,32,110,19,109,3,98
CCN(CC)c1ccc(C=Nc2ccc(C)cc2)c(O)c1,-1,69*[inhibitor],-1,95,-6,84,-15,92
O=C1CC(c2cccc(Cl)c2)c2cc3c(cc2N1)CCC3 (configuration not stated),-2,-2.0*[inhibitor],-24,2.0*[inhibitor],-27,88,-6,95
CC(Sc1nnc(-c2ccco2)n1C)C(=O)Nc1nccs1 (configuration not stated),-3,·,·,·,·,·,·,·
N/C(Cc1cccc2ccccc12)=N\OC(=O)Cc1cccs1,3,100,-3,144*,0,98,0,102
COCCN(C(=S)Nc1ccccc1OC)C(C)c1cccs1 (configuration not stated),-5,105,-1,121,1,·,·,·
CCOC(=O)C1CCN(C(=O)Cn2cnc3sc(C)c(S(=O)(=O)N4CCOCC4)c3c2=O)CC1,-4,100,-21,101,5,·,·,·
C[C@H](NC(=O)c1cc2cc(Cl)ccc2n1C)C(=O)N[C@@H](C(=O)O)c1ccccc1,2,108,-22,111,6,·,·,·
COCCCNC(=O)c1ccc(Cn2c(=O)c3ccccc3n(Cc3ccc(C)cc3)c2=O)cc1,4,117,-3,125*,7,106,2,100
CN(C(=O)COC(=O)c1ccccc1Cc1ccccc1)C1CCS(=O)(=O)C1 (configuration not stated),-6,102,-38,103,2,·,·,·
Cc1cccc(OCC(=O)Nc2nc3ccc([N+](=O)[O-])cc3s2)c1C,-5,·,4,·,·,·,·,·
Cc1cc(C(=O)NNS(=O)(=O)c2cc(C(=O)O)ccc2Cl)c(C)n1-c1ccccc1,-12,·,·,·,·,·,·,·
CC(=O)OCC(=O)C1=CCC2C3CCC4=CC(=O)C=CC4(C)C3(F)C(OC(C)=O)CC12C (configuration not stated),-3,37*[inhibitor],-5,62*[inhibitor],-2,103,0,102
O=C1C(Nc2ccccc2)=C(NS(=O)(=O)c2ccccc2)C(=O)c2ccccc21,2,106,6,139*,0,96,-7,92
O=C(NC(=S)NCc1cccnc1)c1ccccc1[N+](=O)[O-],-6,2.0*[inhibitor],-2,2.0*[inhibitor],-6,91,-6,96
O=C(Nc1ccc2nc3n(c(=O)c2c1)CCCC3)c1cccc([N+](=O)[O-])c1,-4,112,2,139*,2,101,-5,99
O=C(Nc1nc(-c2ccccc2)c(C(=O)c2ccccc2)s1)c1ccc(S(=O)(=O)N2CCCC2)cc1,-6,102,-1,135*,0,100,-9,101
SMILES,dFosB activator,MEKK2 WT-MEK5,DNA FID counter,MEKK3 PB1 HTS,MEKK2mut PB1 HTS,MEKK2wt confirm,MEKK2mut-MEK5,MEKK3 confirm
COc1ccccc1C(CC(=O)O)NS(=O)(=O)c1ccc2c(c1)N(C(C)=O)CC(C)O2 (configuration not stated),-13,98,-18,98,-4,·,·,·
COCCNc1ccc([N+](=O)[O-])cc1C(=O)Nc1cccc(C)n1,-9,100,-7,102,1,·,·,·
Cc1ccc(SCCc2cc[n+](CC(=O)c3ccccc3)cc2)cc1,-3,143*,22,101,-3,153,36,96
CCOc1ccc(N2CC(C(=O)NCCCN3CCOCC3)CC2=O)cc1 (configuration not stated),-1,3.0*[inhibitor],-2,2.0*[inhibitor],-21,102,7,105
CCN(CC)CCNC(=O)c1ccc(NC(=O)c2ccc(S(=O)(=O)N(C)c3ccccc3OC)cc2)cc1,-3,·,·,·,·,·,·,·
Cc1cc(C(=O)Nc2ncn[nH]2)ccc1[N+](=O)[O-],6,91,3,73*[inhibitor],-1,109,7,105
COc1ccc(C(C(=O)NC2CCCC2)N(C(=O)c2ccoc2C)c2ccccc2)cc1 (configuration not stated),-9,108,-32,137*,0,101,1,103
Cc1cc(Nc2ccccc2)nc(NCc2ccccc2)n1,4,167*,22,110,67*,165,51,110
Cc1nn(-c2ccc(F)cc2)c2sc(C(=O)O)cc12,-4,-1.0*[inhibitor],-2,2.0*[inhibitor],-29,93,-5,99
COCCCNC(=O)c1cc2cc([N+](=O)[O-])cc(OC)c2oc1=O,0,51,-20,39*[inhibitor],-16,105,5,105
Cc1c(Cl)cccc1NC(=O)C1CCN(S(C)(=O)=O)CC1,-6,·,1,104,254*,104,2,106
Cc1cccc(NC(=S)NC(C)C(c2ccccc2)N2CCN(C)CC2)c1C (configuration not stated),-6,105,12,102,17,·,·,·
CCN(CC)C(=O)c1c([N+](=O)[O-])c(C(C)(C)C)nn1C,0,111,0,140*,1,104,1,106
O=C(CS(=O)(=O)c1ccccc1)NCc1ccccc1,-3,109,-2,103,5,·,·,·
CC1=CC(=O)c2ccccc2C1=O,5,103,-5,82,-2,·,·,·
CCOC(=O)NC(NC(=O)OCC)C(=O)c1ccc(F)cc1,9,103,-4,103,3,·,·,·
C/C(=N\O)c1ccco1,2,·,·,·,·,·,·,·
